According to PubChem BioAssay (EPA / NIEHS):
Active and inactive are the calls of the source. The calls were made as follows: active = hit-call score of the fitted dose curve at least 0.9, where 1 is the maximum; inactive = score below 0.9.

read-out: Alkaline Phosphatase, Placental (ALPP) gene, ALPP (gene 250); assay: LTEA_HepaRG_ALPP: Life Technologies and Expression Analysis (LTEA) Assay for Alkaline Phosphatase, Placental (ALPP) gene using HepaRG (AID 2283468); conditions: mRNA level, 48 h; actives raise or lower the signal;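 as to AC50: ALPP transcript by TaqMan qRT-PCR normalized to ACTB GAPDH and POLR2A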
Procedure: LTEA_HepaRG is a cell based, multiplexed-readout assay that uses HepaRG, a human liver cell line, with measurements taken at 48 hours after chemical dosing on a 96-well plate.LTEA_HepaRG_ALPP is one of 102 assay component(s) measured in the LTEA HepaRG cell culture assay. It is a marker of Cell proliferation, survival, death.Data from the assay component LTEA_HepaRG_ALPP was analyzed into 1 endpoint. This assay endpoint, LTEA_HepaRG_ALPP, was analyzed with bidirectional fitting relative to DMSO as the negative control and baseline of activity. Using a type of inducible reporter, measures of mRNA induction for gain or loss-of-signal activity can be used to understand regulation of transcription factor activity. To generalize the intended target to other relatable targets, this assay endpoint is annotated to the phosphatase intended target family, where the subfamily is Cell proliferation, survival, death.
A total of 1060 chemcials from the ToxCast library were tested in eight-point concentration-response experiments. Cell culture and cytotoxicity assays were conducted at Thermo Fisher Scientific's Custom Services facility (Madison, WI). A single lot of human HepaRG cells (Thermo Fisher Scientific, Frederick, MD) was used for the cell culture experiments. 96-well format collagen type I coated plates of human HepaRG cells were prepared using established methods. Briefly, cryopreserved HepaRG cells were thawed, plated at a density of approximately 100,000 cells/well in HepaRG Thaw, Plate, and General Purpose media (HPRG770, Thermo Fisher Scientific), and incubated for 48 hours. 0.5% DMSO was selected as vehicle control to balance the requisite need of DMSO in HepaRG cultures to maintain differentiation (for example, baseline metabolism, proportions of hepatocytes vs. cholangiocytes), while enabling further hepatic receptor pathway activation (for example, PXR and CAR) in response to chemical exposure. 48 hours after plating, the culture medium was replaced with HepaRG Serum-Free Incudtion Media. Cells were exposed to each test chemical in duplicate and maintained in CO2 incubators for another 48 hours. Chemical plates were thawed to room temperature and 200x concentrations of treatment groups were prepared. 8-point conentration-reponse curves were made with the highest exposure at 100 uM, followed by half-log dilutions, all in 0.5% DMSO. Each test plate contained variouse controls, induction positive controls (1mM phenobarbital), cytotoxicity positive controls ([…] aflatoxin B1), vehicle controls (0.5% DMSO), and total lysis controls (0.5% DMSO). Cell morphology images were taken using an Essen IncuCyte FLR automated microscope, with six 96-well plates imaged in about 24 minutes. Images were captured and exported and JPEG files. Spent culture media was transfered to black-well plates for the LDH assay, and remaining media was sorted at -80 C for later use. Cells were treated with RLT buffer and frozen until shipped for gene expression analysis. Total RNA was isolated from the cell suspension in 75 uL of Buffer RLT (Qiagen, Germantown, MD 20874) by Quintiles/Expression Analysis (Durham, NC) using a custom isolation procedure. Total RNA from each plate well was transferred to a preamplification plate. Fluidigm's 96.96 Dynamic ArrayTM (Fluidigm, Amsterdam, the Netherlands) technology was used for gene expression analyses by quantitative reverse transcription polymerase chain reaction (qRT-PCR, performed by Quintiles/Expression Analysis, Durham, NC)89. Standard TaqManTM Assays (Applied Biosystems/ThermoFisher Scientific, Foster City, CA) were used to assess the expression of 93 genes selected based on their selectivity and sensitivity to important hepatic receptors known to be modulated by environmental chemicals; importance in human hepatocyte functionality; and hepatotoxicity. […]

| SMILES | outcome | AC50 |
| --- | --- | --- |
| CNC(=O)Oc1cccc2c1OC(C)(C)C2 | inactive |  |
| N#CC(Br)Br | inactive |  |
| CCOC(=O)[C@]1(c2ccccc2)Oc2ccccc2[C@@H]1N |  | 50 µM (active) |
| CC(O)CCO (stereo not given) | inactive |  |
| C[N+](C)(C)CC1CO1 (stereo not given) | inactive |  |
| Nc1ccc(N=Nc2ccccc2)cc1 | inactive |  |
| Clc1ccc(C(c2ccc(Cl)cc2)C(Cl)(Cl)Cl)cc1 | inactive |  |
| c1ccc(N=Nc2ccccc2)cc1 | inactive |  |
| [O-][Cl+]O | inactive |  |
| C[C@]12C=CC3=C4CCC(=O)C=C4CC[C@H]3[C@@H]1CC[C@@H]2O |  | 24.4 µM (active) |
| OCCCl | inactive |  |
| Nc1ccc(Cl)cc1N | inactive |  |
| O=[N+]([O-])C(Br)(CO)CO | inactive |  |
| O=C(Oc1ccc(Br)cc1)N1CCN2CCC1CC2 | inactive |  |
| c1ccc(NNc2ccccc2)cc1 | inactive |  |
| O=C1CCCO1 | inactive |  |
| Cc1ccc([N+](=O)[O-])cc1 | inactive |  |
| O=Cc1ccco1 | inactive |  |
| C1=Cc2cccc3cccc1c23 | inactive |  |
| CC(C)(OOC(C)(C)c1ccccc1)c1ccccc1 | inactive |  |

| SMILES | outcome | AC50 |
| --- | --- | --- |
| CN(C)c1ccc(C(=O)c2ccc(N(C)C)cc2)cc1 |  | 3.13 µM (active) |
| OCCOCCO | inactive |  |
| [As]#[In] | inactive |  |
| CO[C@@H]1[C@H](OC(=O)NC(=O)CCl)CC[C@]2(CO2)[C@H]1[C@@]1(C)O[C@@H]1CC=C(C)C | inactive |  |
| c1ccc(C2CO2)cc1 (stereo not given) | inactive |  |
| Brc1ccc(Oc2ccccc2)cc1 | inactive |  |
| CCOc1cccc(C2(N3CCN(c4ccccc4)CC3)CCC(C)CC2)c1 (stereo not given) | inactive |  |
| Cn1cc(-c2ccccc2)c(=O)c(-c2cccc(C(F)(F)F)c2)c1 |  | 50 µM (active) |
| C=CCc1ccc2c(c1)OCO2 | inactive |  |
| Clc1ccc(C(c2ccc(Cl)cc2)C(Cl)Cl)cc1 |  | 50 µM (active) |
| O=C(Nc1ccccc1)c1ccccc1I | inactive |  |
| c1ccc2c(c1)oc1ccccc12 | inactive |  |
| N#CC(Br)(Br)C(N)=O | inactive |  |
| CCCCCCCCn1sccc1=O | inactive |  |
| Cc1cccc(N)c1N | inactive |  |
| ClC1=C(Cl)[C@]2(Cl)[C@H]3[C@H]([C@@H]4C=C[C@H]3C4)[C@@]1(Cl)C2(Cl)Cl | inactive |  |
| O=C(O)C1C2CCC(O2)C1C(=O)O (stereo not given) |  | 20.1 µM (active) |
| CCC12COCN1COC2 | inactive |  |
| OCCCBr | inactive |  |
| CCC(C)c1ccc(O)cc1 (stereo not given) | inactive |  |
